Compound activity as filed in PubChem BioAssay.
ST2 IL33 inh: inhibitors of human ST2 (IL1RL1) binding to IL-33, primary screen, biochemical, AlphaLISA; Interleukin-1 receptor-like 1 (Homo sapiens), Q01638; AlphaLISA ST2-Fc/biotin-IL-33 interaction, 1 h; inhibition, % for hits at 17 µM; 78,000 compounds, 2.3% hits; in the data active means inhibition above about 30%
Target sequence (Q01638 whole entry, looked up): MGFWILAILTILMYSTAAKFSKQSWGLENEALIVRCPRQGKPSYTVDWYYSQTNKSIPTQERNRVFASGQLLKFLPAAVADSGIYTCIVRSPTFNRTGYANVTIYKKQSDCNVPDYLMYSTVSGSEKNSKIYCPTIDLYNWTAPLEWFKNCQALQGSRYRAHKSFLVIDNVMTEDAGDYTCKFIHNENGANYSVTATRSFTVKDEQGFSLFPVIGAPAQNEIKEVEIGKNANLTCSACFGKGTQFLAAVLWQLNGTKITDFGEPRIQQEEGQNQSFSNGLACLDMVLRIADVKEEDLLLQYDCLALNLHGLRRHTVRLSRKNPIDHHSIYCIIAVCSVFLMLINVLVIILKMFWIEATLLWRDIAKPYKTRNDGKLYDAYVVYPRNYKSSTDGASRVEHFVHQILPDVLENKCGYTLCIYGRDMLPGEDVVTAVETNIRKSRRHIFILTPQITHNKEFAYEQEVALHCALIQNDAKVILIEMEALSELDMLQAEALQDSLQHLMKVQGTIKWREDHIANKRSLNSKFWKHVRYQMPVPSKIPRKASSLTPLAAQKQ
Active calls of the source: *; i = inactive. The sample as a whole holds a higher share of hits than the screen did.

SMILES	ST2 IL33 inh
Cc1cc([N+](=O)[O-])ccc1NC(=O)COc1ccc(C(C)C)cc1	i
COc1cccc(C2=Nn3c(nnc3-c3ccccc3)SC2)c1	i
COc1cc(C=C2C(=O)OC(C)(C)OC2=O)cc(Br)c1O	i
Cc1ccc(S(=O)(=O)N2CCCCC2)cc1[N+](=O)[O-]	i
CC(C)Cn1nc(C(=O)NC2CCCC2)c2c1CCN(C(=O)c1ccccc1-n1cccn1)C2	i
COc1ccc(C2=N/C(=C\c3cccc(C(F)(F)F)c3)C(=O)O2)cc1OC	i
CSc1nc2c(sc3ccccc32)c(=O)n1-c1ccccc1	i
O=C(Nc1ccc(N2CCCC2)cc1)c1ccc(F)cc1	57%*
CCc1ccc(CN2CCCC(CO)C2)cc1 (stereo not given)	i
CCCCOC(=O)C1=C(C)Nc2ncnn2C1c1ccc(Br)cc1 (stereo not given)	i
COc1ccccc1-n1c(O)c(C=Nc2ccc(C(F)(F)F)cc2)c2ccccc2c1=O	33%*
CCc1ccc(-c2nc(CSCC(=O)NC3CCCC3)c(C)o2)cc1	i
OC1(c2ccccc2)CCN(c2nccc(CCC(F)(F)F)n2)C1 (stereo not given)	i
CC(C)(C)CC(C)(C)NC(=O)c1cnn2c(C(F)(F)F)cc(-c3ccco3)nc12	i
COc1ccc(C=Nc2ccc3[nH]c(=O)[nH]c3c2)cc1OC	i
c1ccc(N=c2scc(-c3ccccc3)n2Cc2ccco2)cc1	62%*
COc1ccc2c(c1)c(C(=O)CN1CCOCC1)c(C)n2C	i
CC1CCc2c(sc(N=Cc3cccnc3)c2C#N)C1 (stereo not given)	30%*
COc1ccc(C(=O)N2CCN(c3ccc([N+](=O)[O-])cc3)CC2)cc1OC	i
O=C(Nc1cccc(F)c1)c1cnc2n(c1=O)CCS2	i
CCOc1ccc(N2C(=O)[C@H]3C4c5ccccc5C([N+](=O)[O-])(c5ccccc54)[C@H]3C2=O)cc1	i
COc1cccc(CC2(CO)CCCN(CCCC3CCCC3)C2)c1 (stereo not given)	i
COC(=O)c1cc(O)c(OCc2ccccc2)c(O)c1	i
COc1ccccc1NC(=O)c1ccc(OC)c(OC)c1	i
CN(CC(=O)N1CCn2c1nc1ccccc12)S(=O)(=O)c1ccc2c(c1)CCC(=O)N2	i
SMILES	ST2 IL33 inh
COC(=O)c1c(NC(=O)c2ccc(F)cc2)sc2c1CCN(C(C)C)C2	i
O=C(O[C@@H]1Cc2c(O)cc(O)cc2O[C@@H]1c1cc(O)c(O)c(O)c1)c1cc(O)c(O)c(O)c1	31%*
Cc1cccn2c(=O)c(C=Nc3ccccc3)c(NCc3ccco3)nc12	i
CC(c1cccc(-c2cccc(C(=O)c3nccn3C)c2)c1)N(C)C (stereo not given)	i
CC(C)c1ccc(/C=C2\Sc3ccccc3C2=O)cc1[N+](=O)[O-]	i
COC(=O)c1ccc(N2C(=O)CSC2c2ccc(Cl)cc2Cl)cc1 (stereo not given)	i
CC(C)(C)c1cc(C(C)(C)C)cc(S(N)(=O)=O)c1	i
CCCOc1ccc(C(=O)Nc2ccc(N3CCCC3)cc2)cc1	i
Cc1ccccc1C1(CC(=O)N2CCN(Cc3ccccc3)CC2)CC(=O)N(Cc2ccncc2)C1=O (stereo not given)	i
COc1ccccc1NC1=CC(=NS(=O)(=O)c2ccccc2)c2ccccc2C1=O	95%*
COc1cc(C)c(S(=O)(=O)N2CCN(c3nc(C)cc(N(C)C)n3)CC2)cc1C	i
N#CC1=C(N)Oc2cc(O)c(Cl)cc2C1c1ccc(F)cc1 (stereo not given)	i
COc1cc(/C=C2/OC(=O)c3c2cc(C)[nH]c3=O)ccc1O	i
O[C@H]1C[C@@H]2CN(Cc3cccc4c3oc3ccccc34)C[C@@H]2C[C@@H]1O	i
COc1ccc(C2C(C#N)=C(N)Oc3n[nH]c(-c4ccc5ccccc5c4)c32)cc1OC (stereo not given)	i
COc1cccc(OC)c1OC	i
COc1ccc(/C(N)=N\OC(=O)c2ccc3c(c2)OCO3)cc1OC	i
NC(N)=NS(=O)(=O)c1ccc(N=Cc2cc(Br)cc([N+](=O)[O-])c2O)cc1	i
Cc1c(C(c2ccco2)c2c(C)n(C)n(-c3ccccc3)c2=O)c(=O)n(-c2ccccc2)n1C	i
Cc1cccc(OCC(=O)Nc2ccc(N3CCCC3)cc2)c1C	66%*
COc1ccc(NC(=O)c2ccc([N+](=O)[O-])c(C)c2)cc1Cl	i
COc1ccc(S(=O)(=O)N2CCSC2c2cc(OC)ccc2OC)cc1 (stereo not given)	i
Nc1cc(=O)[nH]c(SCC(=O)Nc2ccc(Br)cn2)n1	i
CC(C)c1nn(C)c2c1C(c1ccc(Sc3nncn3C)o1)CC(=O)N2 (stereo not given)	i
C=C(C)COc1ccc2cc(-c3nc4ccccc4s3)c(=O)oc2c1	i
SMILES	ST2 IL33 inh
Cc1ccccc1Cn1cc(NC(=O)c2cc(-c3cccc(Cl)c3)on2)cn1	i
CC1=CC(C)(C)Nc2ccc(OC(=O)c3ccc4c(c3)OCO4)cc21	30%*
CCOc1ccccc1CN1C(=O)CCC1(C)C(=O)NC1CCCCC1 (stereo not given)	i
CN(C)c1ccc(C(=O)Nc2nc3ccc4ccccc4c3s2)cc1	i
CN1C(=O)C(CC(=O)NCc2cnn3ccccc23)N(C)C1=O (stereo not given)	i
COc1ccc(CCC(=O)Nc2ccc(N(C)C)cc2)cc1	46%*
CCc1ccc(S(=O)(=O)N2CCOCC2)cc1	i
CCCc1cc(NCCCCO)n2c(nc3ccccc32)c1C#N	i
COc1cccc(OC)c1C(=O)Nc1ccc(Cl)c(Cl)c1	i
COc1ccccc1/C=C1N=C(/C=C/c2ccccc2OC)OC\1=O	37%*
Cc1nc2cccnc2n1C1CCN(C(=O)NC2CCCCC2)CC1	i
O=C(NCCNc1ccc(Cl)cc1[N+](=O)[O-])c1ccc(Br)o1	i
CC(NC(=O)c1cccs1)C(c1cccs1)N1CCN(C)CC1 (stereo not given)	i
Cc1[nH]c2ccc(Cl)cc2c(=O)c1CN1CCOCC1	i
OC[C@@]12CCC[C@@H]1CN(Cc1cc3n(n1)CCCNC3)C2	i
O=C(CCN1CCCCO1)NCc1cccnc1N1CCCCCCC1	i
CC(=O)c1ccc(NC(=O)N[C@H]2CO[C@H]3[C@@H]2OC[C@H]3OC(=O)Nc2cccc(C(C)=O)c2)cc1	85%*
CCOc1ccccc1NS(=O)(=O)c1cc(C)ccc1OC	i
Nc1c(S(=O)(=O)O)cc(Nc2ccc(Nc3nc(Cl)nc(Nc4ccc(S(=O)(=O)O)cc4)n3)c(S(=O)(=O)O)c2)c2c1C(=O)c1ccccc1C2=O	81%*
CCOC(=O)C1C2C=CC3(CN(C(C)c4ccc(Br)cc4)C(=O)C13)O2 (stereo not given)	i
COc1ccccc1C1C(=C(O)c2ccc(Cl)cc2)C(=O)C(=O)N1c1ccccc1 (stereo not given)	i
O=C(O)c1ccc2ccccc2n1	i
O=C(O)c1cccc(NC2=CC(=NS(=O)(=O)c3cccs3)c3ccccc3C2=O)c1	40%*
COc1cc(/C=C2\SC(N)=NC2=O)cc(Br)c1O	i
COc1cccc(/C=C2/C=C(c3cc(OC)ccc3OC)OC2=O)c1	42%*
COc1cc(/C=C2/SC(=Nc3ccccc3)NC2=O)ccc1OCC#N	32%*
CCCN(c1nc(C)cc(OC)n1)S(=O)(=O)c1ccc(C)cc1	i
O=C(c1ccccc1)N1C[C@@H]2C[C@H](C1)c1ccc(-c3ccccc3CN3CCOCC3)c(=O)n1C2	i
CCc1ccc(S(=O)(=O)Nc2cccc(-c3cn4ccccc4n3)c2)cc1	i
